The structures appear in SMILES notation. In all, about 340,000 compounds went through this assay and about 6,200 (1.8%) were called active. Where a call stands in place of a potency, no number is given. Roughly 10% stayed inconclusive and do not appear here. The call rests on the fitted dose curve; in most records, active means well fitted activation curve with a large enough effect; inconclusive means small, poorly fitted or top-dose-only effect; inactive means no such curve, though single readings can be large or run the other way. The full list was thinned out, with actives kept by preference.
Potency means the concentration at half of the fitted maximal effect.

A short description of this assay: A quantitative high throughput screen for small molecules that induce DNA re-replication in SW480 colon adenocarcinoma cells. Further: nearly all actives have a fitted effect of over 55% in size. The note with it: Hoechst DNA content imaging, 48 h; series mostly up to 46.1 µM. The text has this:
H Molecular Libraries Probe Production Network [MLPCN] NIH Chemical Genomics Center [NCGC] MLPCN Grant: Fast Track K99 CA136555 Assay Provider: Melvin DePamphilis, NICHD, NIH Assay Overview Eukaryotic cells normally restrict genome duplication to once per cell division. When this process is aberrant, DNA re-replication occurs when cells reinitiate DNA replication before the first round of replication is complete. DNA re-replication induces the DNA damage response, arrests cell proliferation, and triggers apoptosis. The cell cycle components cyclin A, Cdt-1, Cdc6 and geminin are critical regulators of this process and their misregulation results in DNA re-replication in normal and cancer cells. To identify compounds that induce re-replication in normal cells, an image-based assay was used to measure DNA content of nuclei, as detected by the fluorescent DNA binding dye, Hoechst. Cell nuclei were imaged by a fluorescence scanning plate imager and compounds that induce DNA re-replication were identified by the increase of nuclei with elevated fluorescence intensity
For screening, 250 cells in 5 uL/well were dispensed into black clear 1536-well plates (Aurora) using a solenoid-based dispenser. Following transfer of 23 nL compound or DMSO vehicle by a pin tool, the plates were incubated 48 hr at 37 C and 5% CO2. After addition of 1 uL/well Hoescht stain, the plates were incubated 40 min at 37 C, 5% CO2 and total intensity of fluorescent objects (nuclei) were enumerated by an Acumen Explorer Ex3 (TTP LabTech) fluorescence scanning plate imager (405 nm excitation, 500-530 nm emission). Keywords: NIH Roadmap, MLPCN, MLI, MLSMR, qHTS, NCGC, DNA replication, cancer
Take `CC[C@H]1CN2CCc3cc(OC)c(OC)cc3[C@@H]2C[C@@H]1C[C@H]1NCCc2cc(OC)c(OC)cc21`: the Potency was 0.291 µM (active).

Regarding `CCOP(=O)(OCC)C(Nc1cccc(C)c1)c1ccc(F)cc1` (stereo not given), the Potency result was “inactive”.

As for `CCOc1ccc(S(=O)(=O)NCc2ccc3c(c2)OCO3)cc1C`, the Potency result was “inactive”.

As for `C[C@]12CCCCC1=CC(=O)C1C2CC[C@@]2(C)C1C[C@@H](F)[C@@H]2O` (stereo not given in full), the Potency result was “inactive”.

Consider `O=C(N/N=C/c1ccc([N+](=O)[O-])o1)c1cc([N+](=O)[O-])cc([N+](=O)[O-])c1O`, for which the Potency result was “inactive”.

For `COc1ccc(C2CC(c3cccs3)=NN2c2nc(C)c(C(C)=O)s2)cc1OC` (stereo not given), the Potency is 14.6 µM (active).

As to `c1ccc2sc(SNC3CCCCC3)nc2c1`, the Potency result is “inactive”.

For `CCC1(CC(C)c2ccccc2)C(=O)NC(=O)NC1=O` (stereo not given), the Potency entry is “inactive”.

Regarding `COc1ccc2c(c1)NP(=S)(c1ccccc1)N2` (stereo not given), the Potency result is “inactive”.

As for `Cc1cc(=O)oc2c(C)c(OCC(=O)N3CCN(Cc4ccc5c(c4)OCO5)CC3)ccc12`, the Potency entry was “inactive”.

On to `C=C(C)C1(CCCC)C(=O)NC(=S)NC1=O`, for which the Potency result is “inactive”.

On to `CCNC[C@H](O)c1cccc(O)c1`, for which the Potency entry is “inactive”.

Consider `CCC(=O)OC(Cc1ccccc1)(c1ccccc1)C(C)CN(C)C` (stereo not given), for which the Potency entry was “inactive”.

In the case of `Cc1cc2ccccn2c1C(C[N+](=O)[O-])c1c(F)cccc1Cl` (stereo not given), the Potency was 7.31 µM (active).

For `Cc1ncsc1CCCl`, the Potency entry is “inactive”.

In the case of `O=c1c2ccccc2nc(-c2ccco2)n1-c1ccc(Br)cn1`, the Potency result is “inactive”.

Consider `CNC(C)[C@@H](O)c1ccccc1` (stereo not given in full), for which the Potency entry was “inactive”.

With `CC1CNCCN1c1ccc(Cl)cc1` (stereo not given), the Potency result was “inactive”.

With `C=CCN1CCC23c4c5ccc(O)c4O[C@H]2C(=O)CC[C@@]3(O)C1C5` (stereo not given in full), the Potency entry is “inactive”.

Regarding `CC(C)(C)CC(=O)Nc1nnc(SCC(=O)NCc2cccs2)s1`, the Potency result is “inactive”.

As to `O=C(Cc1ccccc1[N+](=O)[O-])N1CCN(Cc2ccc3c(c2)OCO3)CC1`, the Potency is 16.4 µM (active).

Consider `Cc1cccc([C@H](C)c2cnc[nH]2)c1C`, for which the Potency result was “inactive”.

Take `CC[N+]1(CCOC(=O)C(O)(c2ccccc2)c2ccccc2)CCCCC1`: the Potency entry is “inactive”.

On to `CCC1(c2ccccc2)C(=O)NC(=O)N(C)C1=O` (stereo not given), for which the Potency result is “inactive”.

On to `CCOC(=O)CC(SP1(=S)OCC2(CCCCO2)C(C2CCCCO2)O1)C(=O)OCC` (stereo not given), for which the Potency entry was “inactive”.

In the case of `O=C(CSc1ccccc1)Nc1ccc(C(=O)Nc2cccc(O)c2)cc1`, the Potency entry was “inactive”.

In the case of `COc1ccc2c3c1O[C@H]1C[C@@H](O)C=C[C@@]31CCN(C)C2`, the Potency result was “inactive”.

For the molecule `O=C(NCc1cccs1)c1ccc(Br)o1`, the Potency result is “inactive”.

Turning to `Nc1ccc(Cc2ccc(N)c(Cl)c2)cc1Cl`, the Potency result was “inactive”.

Consider `Cc1cc(C)c2c(c1)NP(=S)(c1ccccc1)N2` (stereo not given), for which the Potency entry is “inactive”.

For the molecule `O=c1c2ccccc2nc(/C=C/c2ccco2)n1-c1ccccc1O`, the Potency was 20.6 µM (active).

For `CC1([N+](=O)[O-])COP(=O)(Nc2ccc(F)cc2)OC1` (stereo not given), the Potency result is “inactive”.

For `Fc1ccc(N2CCN(Cc3ccc4c(c3)OCO4)CC2)cc1`, the Potency result was “inactive”.

With `CN1CCCC(=C(c2cccs2)c2cccs2)C1`, the Potency result was “inactive”.

For `O=C1NC(=O)C(Cc2ccccc2)C(=O)N1`, the Potency result is “inactive”.

Take `O=C1NC(=O)C(CCOc2ccccc2)(CCc2ccccc2)C(=O)N1`: the Potency result was “inactive”.

`CC1CCCN1CCC(C(N)=O)(c1ccccc1)c1ccccc1` (stereo not given): the Potency result is “inactive”.

With `CCC1(C)CC(CCNCc2ccc(N(C)C)cc2)(c2ccc(F)cc2)CCO1` (stereo not given), the Potency is 18.4 µM (active).

Consider `COc1cc(-n2c(=S)[nH]c3ccc(C)cc3c2=O)c(Cl)cc1Cl`, for which the Potency was 18.4 µM (active).

For `CCN1C(=O)NC(=O)C2(CCCC2)C1=O`, the Potency entry is “inactive”.

For `CC(CC(C#N)(c1ccccc1)c1ccccc1)N1CCCCC1` (stereo not given), the Potency entry is “inactive”.

Take `CCOC(=O)C1(c2ccccc2)CCN(CC(O)c2ccc(NC(C)=O)cc2)CC1` (stereo not given): the Potency entry was “inactive”.

With `CC1CC=CCC12C(=O)NC(=S)NC2=O` (stereo not given), the Potency result is “inactive”.

In the case of `CC1=CC(=Cc2sc3ccccc3[n+]2C)C=C(C)O1`, the Potency is 5.8 µM (active).

Turning to `CCC(C)n1c(O)c(/C=N/Nc2nc3c(c(=O)n(C)c(=O)n3C)n2C)c(=O)[nH]c1=S` (stereo not given), the Potency was 23.1 µM (active).

For the molecule `O=c1c2ccccc2nc(-c2ccccc2)n1-c1ccccn1`, the Potency entry was “inactive”.

For `CC=C(C)C(=O)OC1CCN2CC=C(COC(=O)C(O)(C(C)OC)C(C)(C)O)C12` (stereo not given), the Potency result was “inactive”.

For the molecule `C[C@]12CCC3C(CC[C@H]4[C@H](O)[C@H](O)CC[C@]34C)C1CCC2=O` (stereo not given in full), the Potency result is “inactive”.

For the molecule `CC(=O)OC1C2(CC3N4C(=O)C5(CO)SSC4(CC31O)C(=O)N5C)OC(C)C(C)(C)C2=O` (stereo not given), the Potency is 0.461 µM (active).

Turning to `Cc1cc(-c2ccc(N)c(C)c2)ccc1N`, the Potency result was “inactive”.

The values above are taken from PubChem BioAssay AID624297 (National Center for Advancing Translational Sciences (NCATS), 2012).
